This passage reports growth results from PubChem BioAssay (NCI).

About 83,000 compounds went through this panel and 20% of them were active in at least one assay; those are over-represented in the sample as a whole.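 Activity criterion: percent growth below 10, measured after cells in 96-well plates were exposed to a single compound concentration for 48 hours.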 Calls of active or inactive are those of the source.

The subject of the test is HS 578T breast. The test is described as follows: NCI-60 one-dose screen, 48 h (100 = growth as untreated, 0 = no growth, -100 = all killed). The conditions noted are these: 10 µM unless noted.
In the case of `CC(=O)OC[C@]12CC[C@@H]([C@@H](C)c3nnc(-c4ccncc4)o3)[C@@H]1[C@H]1CC[C@@H]3[C@@]4(C)CC[C@H](OC(C)=O)C(C)(C)[C@@H]4CC[C@@]3(C)[C@]1(C)CC2`, the growth was 92.1% (inactive).
`CN(Cc1ccccc1)c1nc(Cl)c(C2CC(c3ccccc3)=NN2c2ccccc2)s1` (stereo not given): the growth is 103% (inactive).
With `CSc1nc(C)c([N+](=O)[O-])c(N)n1` the figure was 104% (inactive); with `CN1CCN(Cc2ccc(NC(=O)c3cncc(C#Cc4cnc(N)c5ccc(F)cc45)c3)cc2C(F)(F)F)CC1`, 11.4% (inactive).
Take `CN1CCN(C(=O)[C@@]2(C)CC[C@]3(C)CC[C@]4(C)C(=CC[C@@H]5[C@@]6(C)CCC(=O)NC(C)(C)[C@@H]6CC[C@]54C)[C@@H]3C2)CC1`: the growth was 55.2% (inactive).
The same measure for `COc1ccc(/C=C2\CN(C(=O)C(Cl)Cl)C/C(=C\c3ccc(OC)cc3)C2=O)cc1`: 17.8% (inactive); for `O=C(NNc1cnccn1)c1nc2cc(F)ccc2n2cccc12`: 60.6% (inactive); for `COc1cc(/C=C2\CN(S(=O)(=O)c3ccccc3)C/C(=C\c3cc(CN4CCCCC4)c(O)c(OC)c3)C2=O)cc(CN2CCCCC2)c1O`: 0.476% (active).
For the molecule `COc1ccc(/C=C/C(c2cc(OC)c(OC)c(OC)c2)n2ccnc2)cc1O` (stereo not given), the growth was 32.1% (inactive).
With `C/C=C(/C)n1cnc2c(Nc3ccccn3)nc(Cl)nc21` the figure was 97.8% (inactive); with `Oc1ccc(/C=C/c2ccc(O)cc2)cc1`, 61.3% (inactive); with `C#CCOc1cccc(-c2ncnc3cc(NC(=O)C=C)ccc23)c1`, 24.6% (inactive).
The same measure for `CCOC(=O)c1nn(CC(O)c2ccccc2)c(NC(=O)Nc2cccc(F)c2)c1C` (stereo not given): 94.5% (inactive); for `O=C(N/N=C\c1ccccc1S(=O)(=O)O)N/N=C/c1ccccc1S(=O)(=O)O`: 93.9% (inactive).
For `CC[C@]12C=CCN3CC[C@@]4(c5ccc(OC)cc5N(C)[C@H]4[C@@](O)(C(=O)OC)[C@@H]1OC(=O)CCC[P+](c1ccccc1)(c1ccccc1)c1ccccc1)[C@@H]32`, the growth was 25.5% (inactive).
With `CCCn1nc(C(=O)N(C)Cc2ccccc2)c2c1CCC(N1CCc3ccccc31)C2` (stereo not given) the figure was 96.4% (inactive); with `C=C1C(=O)O[C@H]2[C@H]1CC/C(COC(=O)/C=C\C(=O)NCc1ccc(Cn3c(=O)sn(CCCl)c3=O)cc1)=C\CC[C@@]1(C)O[C@@H]21`, 110% (inactive).
For the molecule `COC(=O)c1ccc(NC(=O)Nc2ccc(C(=O)OC)cc2)cc1`, the growth is 92.8% (inactive).
With `O=C(O)c1cn(C2CC2)c2cc(N3CCN(C(=O)Nc4nc(-c5ccc(Br)cc5)cs4)CC3)c(F)cc2c1=O`, the growth was 3.4% (active).
With `NC(=O)c1c(NC(=O)c2cccc(C(F)(F)F)c2)sc2c1CCC(=O)C2` the figure was 9.53% (active).
The same measure for `CC1=C(C(=O)Nc2ccccc2)C(c2ccc3c(c2)OCO3)NC(=S)N1` (stereo not given): 105% (inactive); for `NS(=O)(=O)c1ccc(-c2cc(-c3nnc(SCC(=O)Nc4ccc(C(=O)/C=C/c5ccc(Cl)cc5)cc4)n3-c3ccccc3)c3ccccc3n2)cc1`: 84.3% (inactive).
The same measure for `COC(=O)c1cc(Br)ccc1O`: 117% (inactive); for `C=C1C(=O)O[C@H]2[C@H]1CC/C(COC(=O)/C=C/C(=O)OC/C1=C/CC[C@@]3(C)O[C@H]3[C@H]3OC(=O)C(=C)[C@@H]3CC1)=C\CC[C@@]1(C)O[C@@H]21`: 90.2% (inactive); for `CNC1=CC(=O)c2c(C(=O)OC)c(C)[n+]([O-])c(C)c2C1=O`: 94.1% (inactive).
`O=C(Nc1ncccc1OCc1ccccc1)NC1CCCCCC1`: the growth is 105% (inactive).
With `O=C1/C(=C\c2cccc3nccnc23)SC(=S)N1CCc1ccc(O)cc1` the figure was 95.4% (inactive); with `O=C1/C=C/[C@@H](O)[C@@H]2C[C@@H](O)C[C@H]2/C=C/CCC[C@@H](O)CCO1`, 41.9% (inactive); with `Cc1ccc(CNc2c3ccccc3nc3ccccc23)cc1`, 38.5% (inactive).
As to `Cc1ccnc(Nc2ccc([N+](=O)[O-])c(NCCN3CCOCC3)n2)c1`, the growth is 38.3% (inactive).
With `CSc1nn2c(-c3ccc4ccccc4c3)ccnc2c1C#N` the figure was 33.6% (inactive); with `COc1cc2nc3sc(C(=O)Nc4ccc(C(=O)OC(C)C)cc4)c(C(=O)Nc4ccc(Cl)cc4C)n3c(=O)c2cc1OC`, 58.9% (inactive).
With `COC(=O)/C=C1/SC(=Nc2ccc([N+](=O)[O-])cc2)N(CCc2c[nH]c3ccc(O)cc23)C1=O` the figure was 47.5% (inactive).
Regarding `O=S1(=O)C=C(c2ccccc2)C(c2ccccc2)=C1`, the growth is -5.2% (active).
`O=C(O)COc1ccc(Cl)c(Cl)c1`: the growth is 123% (inactive).
The same measure for `O=C1/C(=C/c2ccccn2)NC(=S)N1c1ccccc1Cl`: 72.5% (inactive).
`CCS/C(Nc1ccccc1)=C(\C#N)C(=O)Nc1ccc(OC)cc1`: the growth was 27.4% (inactive).
As for `COc1ccc(C(=O)N2c3ccccc3Sc3ccccc32)c(C(F)(F)F)c1`, the growth was 24.3% (inactive).
For the molecule `Cc1ccc(-c2csc(NC(=O)c3ccccc3CN3C(=O)c4ccccc4C3=O)n2)cc1`, the growth is 98.8% (inactive).
The same measure for `CNC(=O)c1cc(Oc2cccc3nc(NC(=O)Nc4cc(C(F)(F)F)ccc4Cl)ccc23)ccn1`: 76.4% (inactive).
